Compound activity from PubChem BioAssay.
U2OS ROS induce: inducers of reactive oxygen species in cancer cells; AID 624156; U2OS ROS induction, H2DCF-DA fluorescence; 2% of 46,000 active; ROS induction (% of piperlongumine), % at 10 µM; in the data active = ROS induction above about 79%, passing the limit was not always enough
Large screens that a line does not name were inactive. Only a selection was taken, and hits are over-represented in it overall.

Cc1ccc(S(=O)(=O)N(C)C[C@H]2Oc3ccc(NS(=O)(=O)c4cccs4)cc3CC(=O)N([C@@H](C)CO)C[C@H]2C)cc1	none
C[C@@H]1CCCCO[C@@H](CN(C)C(=O)c2ccccc2)[C@@H](C)CN([C@H](C)CO)C(=O)c2cc(NC(=O)Nc3cccc4ccccc34)ccc2O1	none
COc1ccc([Si](C)(C)[C@H]2[C@H](CCn3cc(CCO)nn3)O[C@@]3(C(=O)N(c4ccccc4)c4ccccc43)[C@@H]2C)cc1	none
C[C@H](CO)N1C[C@H](C)[C@H](CN(C)S(=O)(=O)c2ccc(Cl)cc2)Oc2ccc(NC(=O)C3CCCCC3)cc2CC1=O	none
CCOC(=O)c1cnc2ccc(OCC)cc2c1NC(C)CC (centres undefined)	none
Nc1ccc2nc(SCc3ccccc3Cl)sc2c1	none
C[C@@H]1CN([C@H](C)CO)C(=O)Cc2cc(NC(=O)Nc3ccccc3)ccc2O[C@H]1CN(C)S(C)(=O)=O	none
COc1cc(C2NC(=S)NC(C)=C2C(=O)Nc2ccccc2Cl)ccc1OCC#N (centres undefined)	U2OS ROS induce 103
CNC[C@H]1Oc2ccc(NS(=O)(=O)c3ccc(OC)cc3)cc2C(=O)N([C@@H](C)CO)C[C@@H]1C	none
C[C@H](CO)N1C[C@H](C)[C@@H](CN(C)Cc2ccc(Oc3ccccc3)cc2)Oc2c(NC(=O)c3ccc(-c4nccs4)cc3)cccc2C1=O	U2OS ROS induce 120
C[C@@H]1CN([C@H](C)CO)C(=O)c2cc(NC(=O)CCCN(C)C)ccc2O[C@H]1CN(C)Cc1ccccc1	none
CC1CCc2sc(NC(=O)C(Cc3ccccc3)Cc3ccccc3)c(C#N)c2C1 (centres undefined)	none
C[C@@H]1CN([C@H](C)CO)C(=O)Cc2cc(NC(=O)Cc3cn(C)c4ccccc34)ccc2O[C@H]1CN(C)S(=O)(=O)c1ccc(F)cc1	none
C[C@@H]1CN([C@H](C)CO)C(=O)c2cc(NS(=O)(=O)c3cn(C)cn3)ccc2O[C@@H]1CN(C)Cc1ccc(C(=O)O)cc1	none
C[C@@H]1CN([C@@H](C)CO)C(=O)c2cccc(NC(=O)c3ccc(-c4nccs4)cc3)c2O[C@@H]1CN(C)Cc1ccc(Oc2ccccc2)cc1	none
C[C@H]1CN([C@@H](C)CO)C(=O)Cc2cc(NS(=O)(=O)c3ccccc3)ccc2O[C@H]1CN(C)Cc1ccc(Cl)c(Cl)c1	none
COc1ccc(NC(=O)Nc2ccc3c(c2)C(=O)N([C@H](C)CO)C[C@H](C)[C@@H](CN(C)Cc2ccc(C(=O)O)cc2)OCCCC[C@@H](C)O3)cc1	none
COc1ccc2c(c1)OC/C(=C\c1ccc(OC)c(O)c1)C2=O	none
Cc1ccc(S(=O)(=O)N(C)C[C@@H]2Oc3ccc(NC(=O)NC(C)C)cc3C(=O)N([C@@H](C)CO)C[C@@H]2C)cc1	none
Oc1cc(Cc2ccccc2)cnc1CN1CCOCC1	none
COC(=O)C(NC(=O)c1ccc(S(=O)(=O)N2CCOCC2)cc1)C(C)C (centres undefined)	none
COc1ccccc1NC(=O)C(NC(=O)c1ccccc1NC(=O)c1ccccc1)C(C)C (centres undefined)	U2OS ROS induce 97.5
C[C@H]1CN([C@@H](C)CO)C(=O)c2cc(NC(=O)CCCCCC(=O)Nc3ccccc3N)ccc2O[C@H]1CN(C)Cc1ccc(Cl)c(Cl)c1	none
CCC1=NC(C(F)(F)F)(C(F)(F)F)C2=C(CC(C)(C)CC2=O)N1Cc1ccccc1	U2OS ROS induce 120
COc1ccccc1NC(=O)c1ccccc1NC(=O)CCc1ccccc1	none
C[C@@H]1CN([C@H](C)CO)C(=O)c2cccc(NS(=O)(=O)c3ccccc3)c2O[C@@H]1CN(C)Cc1ccc(C(=O)Nc2ccccc2N)cc1	none
CCS(=O)CCSc1nc(-c2ccc(C)cc2)cc(-c2ccccc2)c1C#N (centres undefined)	none
CCc1cccc(NC(=O)C2CCN(c3nn4c(=O)cc(C)nc4s3)CC2)c1	none
CNC[C@@H]1Oc2c(NS(=O)(=O)c3cccs3)cccc2C(=O)N([C@@H](C)CO)C[C@H]1C	none
C[C@H](CO)N1C[C@H](C)[C@@H](CN(C)Cc2ccc(Cl)c(Cl)c2)Oc2ccc(NC(=O)Cc3cn(C)c4ccccc34)cc2C1=O	U2OS ROS induce 152.3
C[C@@H]1CN([C@H](C)CO)C(=O)Cc2cc(NS(=O)(=O)c3cn(C)cn3)ccc2O[C@@H]1CN(C)Cc1ccc(Oc2ccccc2)cc1	U2OS ROS induce 80.5
C[C@H]1CN([C@@H](C)CO)C(=O)c2cc(NS(C)(=O)=O)ccc2O[C@H]1CN(C)S(=O)(=O)c1ccccc1	none
Cc1ccccc1NC(=O)c1cnn2c(C(F)(F)F)cc(-c3ccco3)nc12	none
Cc1ccc(S(=O)(=O)Nc2ccc3c(c2)CC(=O)N([C@H](C)CO)C[C@@H](C)[C@@H](CN(C)S(=O)(=O)c2ccccc2)O3)cc1	none
Cc1noc(C)c1S(=O)(=O)Nc1ccc2c(c1)CC(=O)N([C@H](C)CO)C[C@@H](C)[C@H](CN(C)Cc1ccccc1)O2	none
C[C@@H]1CN([C@H](C)CO)C(=O)Cc2cc(NC(=O)Cc3ccccc3)ccc2O[C@@H]1CN(C)CC1CCCCC1	none
C[C@@H]1CN([C@@H](C)CO)C(=O)Cc2cc(NC(=O)Cc3ccccc3)ccc2O[C@@H]1CN(C)CC1CCCCC1	none
COc1ccc(-c2cc(=O)c3ccccc3o2)cc1	none
Cc1cc(C(=O)Nc2cccc3c2O[C@@H](CN(C)Cc2ccc(-c4ccccc4)cc2)[C@H](C)CN([C@H](C)CO)C3=O)n(C)n1	U2OS ROS induce 78
C[C@@H]1CN([C@@H](C)CO)C(=O)Cc2cc(NC(=O)Cc3cn(C)c4ccccc34)ccc2O[C@@H]1CN(C)Cc1ccc(Oc2ccccc2)cc1	U2OS ROS induce 122.2
COc1ccc2[nH]c(C(=O)N3CCC(Cc4ccccc4)CC3)cc2c1	none
C[C@@H]1CN([C@H](C)CO)C(=O)c2cc(NS(C)(=O)=O)ccc2O[C@@H]1CN(C)Cc1ccc2c(c1)OCO2	none
C[C@@H]1CCCCO[C@@H](CN(C)C(=O)C2CCCCC2)[C@@H](C)CN([C@H](C)CO)C(=O)c2cc(NC(=O)Nc3ccccc3)ccc2O1	none
C[C@H](CO)N1C[C@H](C)[C@H](CN(C)Cc2ccc(C(=O)O)cc2)Oc2c(NS(=O)(=O)c3ccc(F)cc3)cccc2C1=O	none
Cc1cc(C(=O)Nc2cccc3c2O[C@H](CN(C)Cc2ccc(-c4ccccc4)cc2)[C@@H](C)CN([C@@H](C)CO)C3=O)n(C)n1	U2OS ROS induce 214
C[C@H]1CN([C@@H](C)CO)C(=O)c2cc(NS(=O)(=O)c3ccc(Cl)cc3)ccc2O[C@H]1CN(C)Cc1ccc(C(=O)O)cc1	none
COc1ccc(NC(=O)CSc2nc3scc(C)c3c(=O)[nH]2)cc1	U2OS ROS induce 90.9
CC1=C(C(=O)Nc2cccc(Cl)c2C)C(c2ccc(F)cc2)NC(=S)N1 (centres undefined)	none
C[C@H](CO)N1C[C@H](C)[C@H](CN(C)Cc2ccc(C(F)(F)F)cc2)Oc2c(NC(=O)c3ccc(-c4nccs4)cc3)cccc2C1=O	none
COc1ccc(CN(C)C[C@H]2OCCCC[C@@H](C)Oc3ccc(NC(=O)Nc4ccc(OC)cc4)cc3C(=O)N([C@H](C)CO)C[C@@H]2C)cc1	U2OS ROS induce 121.9
CCc1ccc(C(O)(c2ccccc2)C(CN2CCOCC2)c2ccccc2)cc1 (centres undefined)	none
